In test [1] the target is Cellular tumor antigen p53 (Homo sapiens) (UniProt P04637). As to the kind of experiment: TOX21_p53_BLA_p3_ratio: Tox21 HCT-116 p53 Agonism Beta-lactamase Assay, Ratio, Phase 3 (AID 2283596). The method, boiled down: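 Cells were seeded at 4000/well, rested 5 h at 37C, then dosed with DMSO compound solutions (217-fold dilution) for 16 h. CCF4-AM substrate was loaded for 2 h at room temperature, and the 460/530 nm emission ratio was fitted for gain of signal versus DMSO.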

For test [2] the target is unchanged. In words: TOX21_p53_BLA_p5_ratio: Tox21 HCT-116 p53 Agonism Beta-lactamase Assay, Ratio, Phase 5 (AID 2283599). The method, boiled down: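 Beta-lactamase reporter ratio (blue 460 nm over green 530 nm, 405 nm excitation) after 2 h CCF4-AM loading, in HCT-116 cells exposed 16 h at 37 C to compounds pinned at 217-fold dilution. Increases relative to DMSO baseline scored.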

The nature of test [3]: TOX21_p53_BLA_p5_viability: Viability Assessment in the Tox21 HCT-116 p53 Agonism Beta-lactamase Assay, Phase 5 (AID 2283600). An outline of the steps: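 Viability is taken from cellular ATP content, measured by luciferase luminescence in the same wells after the beta-lactamase ratio read. Cells are seeded at 4000 per well and exposed to DMSO-dissolved compounds, diluted 217-fold, for 16 h.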

Test [4] deals with Cellular tumor antigen p53 (Homo sapiens) (UniProt P04637). In words: TOX21_p53_BLA_p4_ratio: Tox21 HCT-116 p53 Agonism Beta-lactamase Assay, Ratio, Phase 4 (AID 2283601). The method, boiled down: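 Signal is the blue/green (460nm/530nm) ratio of cleaved versus uncleaved CCF4-AM substrate, read after 2 h substrate loading. Cells were HCT116 carrying the p53-responsive beta-lactamase reporter, dosed 16 h at 37C, 5% CO2; CellTiter-Glo measured in parallel.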

A short description of test [5]: Tanguay_ZF_120hpf_MORT_legacy: (Legacy) Oregon State University Tanguay Lab 120 Hour Post-fertilization zebrafish Assay for Mortality (AID 2283633).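 For AC50: fitted as increase in binary mortality versus DMSO negative control.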 An outline of the steps:
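Mortality endpoint from a multiplexed whole-embryo zebrafish screen. Dechorionated wild-type embryos received compound at 6 hpf and remained under static exposure at 28C until 120 hpf, with death noted as a present/absent call.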

Test [6] in a line: Tanguay_ZF_120hpf_YSE_legacy: (Legacy) Oregon State University Tanguay Lab 120 Hour Post-fertilization zebrafish Assay for Yolk Sac Edema (AID 2283634).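 For AC50: actives raise the incidence of yolk sac edema above the DMSO baseline.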 An outline of the steps:
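Readout: presence or absence of yolk sac edema at 120 hpf, fitted upward against DMSO controls. Exposure ran statically from 6 hpf in dechorionated embryos kept at 28C.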

The nature of test [7]: Tanguay_ZF_120hpf_AXIS_legacy: (Legacy) Oregon State University Tanguay Lab 120 Hour Post-fertilization zebrafish Assay for Body Axis Malformation (AID 2283635).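 For AC50: potency for an increased fraction of larvae scored with body axis malformation.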 An outline of the steps: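 Static 6–120 hpf chemical exposure of dechorionated wild-type 5D zebrafish, one per well at 28C; morphology endpoint scored binary at 120 hpf relative to DMSO control.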
A short description of test [8]: Tanguay_ZF_120hpf_EYE_legacy: (Legacy) Oregon State University Tanguay Lab 120 Hour Post-fertilization zebrafish Assay for Eye Malformation (AID 2283636).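 Note: binary presence or absence of eye malformation scored by brightfield in 120 hpf larvae.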 The method, boiled down:
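Binary brightfield scoring of eye defects at 120 hpf after static exposure from 6 hpf of single pronase-dechorionated wild-type embryos (28C, 0.64% DMSO). Non-mortality endpoints omitted where embryos died; fit vs DMSO.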

Test [9] in a line: Tanguay_ZF_120hpf_SNOU_legacy: (Legacy) Oregon State University Tanguay Lab 120 Hour Post-fertilization zebrafish Assay for Snout Malformation (AID 2283637). An outline of the steps: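 Binary snout-malformation call at 120 hpf in wild-type 5D embryos, chorion removed by pronase, under static exposure from 6 hpf at 28C (0.64% DMSO). Embryos dying by 24 or 120 hpf excluded.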
Test [10] is described as follows: TOX21_p53_BLA_p4_viability: Viability Assessment in the Tox21 HCT-116 p53 Agonism Beta-lactamase Assay, Phase 4 (AID 2283597).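 Note: hits lower the luminescence signal meaning cytotoxicity.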 The method, boiled down:
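Viability is taken as cellular ATP: after 16 h compound exposure of HCT116 cells and a 2 h room-temperature CCF4-AM substrate step, CellTiter-Glo reagent is added and luminescence is measured 30 min later.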

Values joined by “and” are separate entries in the source; they are usually repeats but may differ in a detail not shown here. Equal entries are not always repeated. Results filed as inconclusive are left out. Some compounds were tested as several samples or in several runs, with calls that do not always agree. Active and inactive are the calls of the source. Rule for the calls: active = hit-call score of the fitted dose curve at least 0.9, where 1 is the maximum; inconclusive = response in the unintended direction; inactive = score below 0.9.

Drawing on PubChem BioAssay (EPA / NIEHS), this text covers AC50 and outcome for 16 molecules.

Broadly, the AC50 is the concentration giving half of the maximal activity seen.

Chain of Cellular tumor antigen p53 (Homo sapiens) (P04637 whole entry, looked up): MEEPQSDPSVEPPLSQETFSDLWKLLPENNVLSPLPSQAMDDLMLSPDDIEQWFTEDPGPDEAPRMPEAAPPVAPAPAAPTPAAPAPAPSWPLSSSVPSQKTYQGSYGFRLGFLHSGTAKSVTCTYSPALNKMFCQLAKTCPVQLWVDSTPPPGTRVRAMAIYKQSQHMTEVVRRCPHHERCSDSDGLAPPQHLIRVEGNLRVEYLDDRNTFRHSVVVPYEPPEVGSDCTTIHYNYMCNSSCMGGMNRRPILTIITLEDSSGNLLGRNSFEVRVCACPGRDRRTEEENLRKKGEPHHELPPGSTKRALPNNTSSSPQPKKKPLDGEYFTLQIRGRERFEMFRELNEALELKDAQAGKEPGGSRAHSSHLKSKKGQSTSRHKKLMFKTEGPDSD

`Clc1ccccc1C(c1ccccc1)(c1ccccc1)n1ccnc1`: the AC50 is 74.1 µM (active) in test [1]; 86.2 µM (active) in [2]; 85.1 µM (active) in test [3]; 60.2 µM (active) and 16.6 µM (active) in [4]; 14.6 µM (active) in test [6]; 14.8 µM (active) in [7]. The result in test [1], in test [2], in [3], in test [5], in [8] and in test [9] was inactive.
Regarding `c1ccc2n[nH]nc2c1`, the outcome in test [1], in test [10], in test [2], in test [3], in [4] and in test [5] was inactive. For the same molecule, the result in [6], in [8] and in test [9] was inactive.
As for `CC1=CC(=O)/C(=C(/C)O)C(=O)O1`, the result in test [1], in test [2], in [3], in test [4], in test [5] and in test [6] was inactive.
For the molecule `CN1C(=O)N(c2ccccc2Br)Cc2cnc(Nc3ccc4c(c3)OCC(CO)O4)nc21` (stereo unspecified), the AC50 in test [1] is 13.8 µM (active); in test [10], 46.1 µM (active); in test [2] it was 13.6 µM (active); in [4], 14.2 µM (active); in [6], 3.4 µM (active); in [8], 3.44 µM (active). Besides, the AC50 in [9] was 2.27 µM (active). Besides, the call in test [3] and in test [5] was inactive.
For `CCN(CC)C(=O)c1cc(S(=O)(=O)Cc2ccccc2)c(N2CCC(c3ccccc3)CC2)cc1N(CC)CCN(C)C`, the result in test [1], in [2], in test [6] and in [8] was inactive. Besides, the AC50 in [10] is 17.9 µM (active) and 25.1 µM (active); in test [3] it was 40.1 µM (active); in test [4] it was 32.6 µM (active) and 42.6 µM (active); in test [5] it was 11.7 µM (active); in [9], 18 µM (active).
For the molecule `Oc1ccc2ccccc2c1`, the outcome in test [1], in [2], in [3], in test [4] and in [5] was inactive. Moreover, the AC50 in test [6] is 36.9 µM (active); in test [7], 55.2 µM (active); in [8], 61.7 µM (active); in test [9] it was 34.8 µM (active).
With `CC(=O)N1CCN(c2ccc(OC[C@H]3CO[C@](Cn4ccnc4)(c4ccc(Cl)cc4Cl)O3)cc2)CC1`, the AC50 in test [1] is 58.3 µM (active); in test [2], 46.1 µM (active); in [3], 64.4 µM (active); in test [4], 44.3 µM (active). In addition, the result in test [1], in [2], in test [3], in [4], in [5] and in [6] was inactive. For the same molecule, the outcome in [9] was inactive.
As for `Cc1cccc2ccccc12`, the result in test [1], in test [2], in test [3], in test [4], in test [5] and in test [6] was inactive. In addition, the molecule was called inactive in test [7] and in test [8].
On to `COc1ccc2cc(S(=O)(=O)N[C@H](CC(=O)N[C@H](Cc3ccc(CN4[C@H](C)CCC[C@@H]4C)cc3)C(=O)N(C)C(C)C)c3ccc4c(c3)OCO4)ccc2c1`, for which the outcome in test [1], in [5], in test [6], in test [8] and in test [9] was inactive. The AC50 in [10] is 60.6 µM (active); in test [2], 71.9 µM (active); in [3] it was 56.7 µM (active); in [4], 72.1 µM (active).
Turning to `CCCC(=O)OCCC(C)C`, the outcome in [1], in test [10], in test [2], in test [3], in [5] and in [6] was inactive. Further, the molecule was classed as inactive in [8] and in test [9].
Regarding `CC(C)(C)c1cc(/C=C2\SC(N)=NC2=O)cc(C(C)(C)C)c1O`, the outcome in test [1], in test [6], in test [8] and in [9] was inactive. For the same molecule, the AC50 is 84.4 µM (active) in [10]; 90.1 µM (active) in test [2]; 76.4 µM (active) in test [3]; 62.3 µM (active) in test [4]; 25.5 µM (active) in test [5].
On to `CCCCCCCCCCCCO`, for which the result in test [1], in test [2], in test [3], in test [4], in [5] and in [6] was inactive. The molecule was classed as inactive in test [7], in test [8] and in test [9].
Regarding `CO[C@H]1/C=C/O[C@@]2(C)Oc3c(C)c(O)c4c(O)c(c(/C=N/N5CCN(C)CC5)c(O)c4c3C2=O)NC(=O)/C(C)=C\C=C\[C@H](C)[C@H](O)[C@@H](C)[C@@H](O)[C@@H](C)[C@H](OC(C)=O)[C@@H]1C`, the outcome in [1], in test [10], in [2], in test [3], in test [4] and in [5] was inactive. Further, the molecule was classed as inactive in test [6], in test [8] and in test [9].
Consider `CC(O)CC(C)(C)O` (stereo unspecified), for which the outcome in [1], in test [2], in test [3], in test [4], in test [5] and in test [6] was inactive. Besides, the molecule was classed as inactive in test [7], in [8] and in test [9].
As for `Oc1ccccc1`, the outcome in [1], in [10], in test [2], in test [3], in test [4] and in [5] was inactive. The call in [6], in [7], in test [8] and in test [9] was inactive.
With `NC(=O)c1nc(-c2cccc(-c3cc(F)ccc3OCC(F)(F)C(F)(F)F)c2)n[nH]1`, the AC50 in test [1] is 87.4 µM (active); in [10], 70.5 µM (active); in [2], 86.6 µM (active); in test [3] it was 72.7 µM (active); in test [4], 86.3 µM (active); in test [6], 26.8 µM (active). Moreover, the AC50 in test [7] was 25.9 µM (active); in test [8], 9.38 µM (active); in test [9], 25.8 µM (active). Also, the molecule was called inactive in [5].
